Hits are enriched below; roughly 6.1% of the tested compounds scored in any of these assays.
S2 tox: Viability Counterscreen for Primary qHTS for Inhibitors of ATXN expression | S2 cells (HEK-293 line with an ATXN2-luciferase reporter) viability, CellTiter-Fluor protease fluorescence, 24 h | Potency, µM (top dose mostly 56.7 µM), actives largely listed as cytotoxic | actives 0.49% (n = 400,000) | AID 651635, 2014; also: nearly all actives have a fitted effect of over 40% in size
TGFb inhibitor: qHTS for Inhibitors of TGF-b; HepG2 CAGA-GFP TGF-b/SMAD3 reporter, GFP fluorescence, 18 h; TGF-beta stimulated, 500 pg/mL final; actives 1.2% (n = 410,000); Potency, µM (doses to about 46.1 µM), without a hit: top-dose activity, negative = inhibition, actives largely listed as inhibitors; also: % is scaled to controls: 0 for no effect and ±100 for the full control effect; nearly all actives have a fitted effect of over 65% in size
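TGF-beta reporter screen: HEPG2 CAGA-GFP, 1% FBS, 500 pg/mL TGF-beta final, 18 h; per-cell GFP summed per well; curves fitted and categorized by class.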
ATXN2 expr inh: Primary qHTS for Inhibitors of ATXN expression; HEK-293 ATXN2-luciferase reporter, luminescence, 24 h; Potency, µM (doses to about 57 µM), for inactives: at the highest dose activity change, negative = inhibition, most hits filed as inhibitors; actives 0.72% (n = 360,000); also: % is scaled to controls: 0 for no effect and ±100 for the full control effect; nearly all actives have a fitted effect of over 55% in size
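ATXN2-luciferase reporter cells (luciferase flanked by upstream and downstream ATXN2 gene portions) were treated 24 h at 37 °C with compounds at up to 57 uM. SteadyGlo luminescence gave expression; GF-AFC fluorescence gave viability.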
HepG2 tox: qHTS for Inhibitors of TGF-b: Cytotox Counterscreen. Potency, µM (doses to about 46.1 µM), inactives show top-dose activity change, negative = cytotoxicity, hits mostly cytotoxic. HepG2 CAGA-GFP viability, ATP luminescence, 18 h. actives 0.76% (n = 410,000)
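CellTiter-Glo luminescence gave cytotoxicity after 18 hours at 37 degrees C. The cells were HepG2 CAGA-GFP in 1% FBS DMEM, stimulated with 500 pg/mL TGF-beta after compound addition. %Activity was normalised to no-cell wells (complete cell-killing) and DMSO (no toxicity), and curves were fitted and classified.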
VP16 counter: VP16 counterscreen qHTS for inhibitors of ROR gamma transcriptional activity. Drosophila S2 Gal4-VP16 UAS-luciferase, luminescence, 20 h. Potency, µM (highest dose often 53.6 µM), for the others: top-dose activity, negative = inhibition, most hits filed as inhibitors. actives 3.5% (n = 310,000);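 also: Gal4-VP16 expression switched on by copper sulfate through the metallothionein promoter; % is scaled to controls: 0 for no effect and ±100 for the full control effect; nearly all actives have a fitted effect of over 50% in size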
RORgamma inh: qHTS for inhibitors of ROR gamma transcriptional activity | actives 5.4% (n = 310,000) | Nuclear receptor ROR-gamma (Mus musculus), P51450 | Potency, µM (series often up to 53.6 µM), without a hit: top-dose activity change, negative = inhibition, actives largely listed as inhibitors | Drosophila S2 Gal4-RORgamma UAS-luciferase reporter, 20 h; also: % is scaled to controls: 0 for no effect and ±100 for the full control effect; nearly all actives have a fitted effect of over 60% in size
Target sequence (P51450 whole entry, looked up, the tested form may be a part): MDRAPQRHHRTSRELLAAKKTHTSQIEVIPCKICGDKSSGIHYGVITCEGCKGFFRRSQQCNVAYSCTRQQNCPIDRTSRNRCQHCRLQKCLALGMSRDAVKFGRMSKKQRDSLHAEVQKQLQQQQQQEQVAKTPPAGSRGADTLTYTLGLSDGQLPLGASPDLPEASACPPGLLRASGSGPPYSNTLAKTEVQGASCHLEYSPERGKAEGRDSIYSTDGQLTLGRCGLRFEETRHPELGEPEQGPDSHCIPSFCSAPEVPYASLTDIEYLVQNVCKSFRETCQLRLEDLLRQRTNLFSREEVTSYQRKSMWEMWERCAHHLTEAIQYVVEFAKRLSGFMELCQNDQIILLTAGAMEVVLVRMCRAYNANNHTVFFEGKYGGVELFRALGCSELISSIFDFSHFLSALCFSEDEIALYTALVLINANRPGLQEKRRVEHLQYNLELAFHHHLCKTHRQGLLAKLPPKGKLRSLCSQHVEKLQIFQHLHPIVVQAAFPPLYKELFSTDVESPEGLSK
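Using a luciferase readout, inhibitors were identified by reduced reporter activity in Drosophila cells coexpressing a copper-inducible Gal4–ROR gamma fusion and UAS-driven Photinus luciferase, incubated 20 hr after 700 uM copper sulfate.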
The depositor's hits bear a star; i = inactive; u = inconclusive; x = no result given; ! = repeats disagree; [ ] = dose if it differs, or a comment. Calls follow the shape of the dose curve; as a rule, active = well fitted curve in the direction sought with a large enough effect; inconclusive = small, poorly fitted or top-dose-only effect, or another doubt; inactive = no such curve, though single readings can be large; an effect the other way counts as inactive or inconclusive. Potency is read from the fitted curve at half-maximal effect.

SMILES	S2 tox	TGFb inhibitor	ATXN2 expr inh	HepG2 tox	VP16 counter	RORgamma inh
CCOc1ccccc1NC(=O)Cn1ccn(Cc2ccc(C)cc2)c(=O)c1=O	i	1.5%	-7.0%	-3.0%	x	x
CC1CC=CC2C1C(=O)N(Cc1ccccc1)C2c1ccc2ccccc2c1C=Cc1ccccc1 (stereo not given)	x	5.8%	x	-2.3%	10.6%	30.2%
COc1ccc(NC(=O)C2CCCN(S(=O)(=O)c3ccc(Br)s3)C2)cc1 (stereo not given)	i	-26.8%	-5.5%	-1.4%	x	x
Nc1ncnc2c(C3OC(CO)C(O)C3O)c[nH]c12 (stereo not given)	x	-3.0%	u	3.16µM*	x	x
Cc1ccc(-c2nsc3c(N4CCC(C(N)=O)CC4)ncnc23)cc1	i	13.2%	4.6%	-9.5%	0.631µM*	u
CCCCC(=O)NC(c1ccccc1OC)c1ccc2cccnc2c1O (stereo not given)	i	u	3.98µM*	-8.1%	4.47µM*	5.62µM*
CN1CCN(c2ccc(C(CC(N)=O)NC(=O)Cc3ccc(Br)cc3)cc2[N+](=O)[O-])CC1 (stereo not given)	i	-13.0%	-3.1%	0.316µM*	-3.7%	-24.3%
CCCc1nc2ccccc2c(=O)n1/N=C/c1ccccc1O	i	2.82µM*	14.3%	-36.1%	10µM*	2.51µM*
CC(C)NC(=O)[C@@H]1C[C@@H](Sc2nc3ccccc3[nH]2)CN1C1Cc2ccccc2C1	i	x	x	x	x	x
Cc1cccc(C(=O)NNC(=O)c2ccc(Cl)cc2)c1O	i	18.1%	-17.2%	-20.9%	-66.3%	u
COc1cc([N+](=O)[O-])ccc1NC(=O)N1CCCCCC1	i	-6.6%	-12.0%	-11.3%	u	12.6µM*
Brc1ccc2nc3c(n2c1)CCCC3	i	-16.3%	3.8%	1.6%	u	12.6µM*
O=C(N/N=C/c1ccc[nH]1)c1cc2ccccc2cc1O	i	-26.0%	-31.2%	-29.0%	u	1.12µM*
COc1ccc2cc(CNCc3nonc3C)c(N3CCCC(CO)C3)nc2c1 (stereo not given)	i	x	x	x	x	x
C=CCNC(=S)NNC(=O)c1ccccc1	i	-7.6%	-7.1%	-10.1%	u	u
CCC1C(=O)NCCN1Cc1ccc2c(c1)CN(Cc1cc(OC)ccc1OC)CCO2 (stereo not given)	i	x	x	x	x	x
CCCN(CC(=O)Nc1ccccc1C)C(=O)CCl	u	5.62µM*	u	-79.2%	-4.0%	u
O=c1c2ccc(F)cc2sn1-c1ccccc1	20µM*	11.2µM*	u	-110.0%	x	x
CCOC(=O)c1c(C)[nH]c(N=Nc2ccc(C)cc2C)c1C	i	-1.1%	40.5%	-21.9%	-5.1%	-40.2%
O=C(O)C#CC(=O)O	x	u	x	-19.9%	x	x
Cc1nc2cc(-c3ccccc3)sc2c(=O)n1N	i	-13.5%	0.891µM*	7.08µM*	1.58µM*	0.708µM*
N#CC1=C(N)NC(SCc2ccc(Br)cc2)=C(C#N)C12CCCCC2	u	u	0.0%	-21.3%	u	61.5%
Oc1c(N=NC(=S)Nc2ccccc2F)c2ccccc2n1Cc1cccc(Cl)c1	i	-9.1%	-9.7%[11.3 µM]	-8.0%	3.55µM*	u
O=C(Nc1ccc(N2CCOCC2)c(Cl)c1)c1ccccc1Cl	i	3.0%	17.7%	-4.9%	-1.7%	-8.8%
CCN(CC)CCNC(=O)c1[nH]c2ccccc2c1Sc1ccc(Cl)cc1	x	u	u	14.1µM*	x	x
Cc1cc(C)c(C)c(N=Nc2nc3ccccc3n2C)c1C	u	u	u	-30.6%	5.62µM*	2.24µM*
CC(C)C[C@H](NC(=O)c1nc[nH]c1C(=O)N[C@@H](CC(C)C)C(=O)OC(C)(C)C)C(=O)OC(C)(C)C	22.4µM*	u	u	-2.9%	11.2µM*	u

Screening results: PubChem BioAssay, National Center for Advancing Translational Sciences (NCATS)
